Experimental data published in paper PMC7862700, “An all-to-all approach to the identification of sequence-specific readers for epigenetic DNA modifications on cytosine”.

Key:
Experiment in all cases: DAPPL (digital affinity profiling via proximity ligation, sequencing); 10 mM Tris-HCl pH 7.5, 50 mM NaCl, 1 mM DTT, 4% glycerol, room temperature, 30 min; GST-TFs on glutathione beads, 16-mer random dsDNA library, 0.1% formaldehyde crosslink after washing; high values mean tight binding
Settings in all cases: protein: recombinant; tags: N-terminal GST; dsDNA, one strand shown
ELK1 = target: T1, ELK1 (Homo sapiens, UniProt P19419 1-428)
T1 sequence: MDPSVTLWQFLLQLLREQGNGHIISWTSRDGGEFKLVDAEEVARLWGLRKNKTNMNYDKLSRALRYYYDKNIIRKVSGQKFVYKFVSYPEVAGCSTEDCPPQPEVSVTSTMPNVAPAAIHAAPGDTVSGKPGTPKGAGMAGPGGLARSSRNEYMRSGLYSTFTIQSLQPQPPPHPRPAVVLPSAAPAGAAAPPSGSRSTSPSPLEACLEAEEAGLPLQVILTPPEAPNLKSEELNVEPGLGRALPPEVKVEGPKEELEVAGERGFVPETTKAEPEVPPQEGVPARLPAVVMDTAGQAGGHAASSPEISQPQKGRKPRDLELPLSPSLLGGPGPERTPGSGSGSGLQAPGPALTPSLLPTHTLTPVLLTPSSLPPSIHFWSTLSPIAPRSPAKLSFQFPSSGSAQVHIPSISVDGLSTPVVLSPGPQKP
Method in brief: (§1)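 Binding signal is each hexamer's read frequency for a factor divided by its frequency in the tag-only sample. The factors were GST-fused human transcription factors from yeast, captured on glutathione beads, DNA-barcoded and pooled with that sample. Pools were incubated with 200 nmole of a random double-stranded 16-mer DNA library in Tris/NaCl/DTT/glycerol buffer at room temperature for 30 min, then washed, crosslinked with 0.1% formaldehyde, proximity-ligated with BsaI/T4 ligase (1 h, 37 °C), PCR-amplified and sequenced on an Illumina NextSeq500.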

GABPA = target: T2, GABPA (Homo sapiens, UniProt Q06546 1-454)
T2 sequence: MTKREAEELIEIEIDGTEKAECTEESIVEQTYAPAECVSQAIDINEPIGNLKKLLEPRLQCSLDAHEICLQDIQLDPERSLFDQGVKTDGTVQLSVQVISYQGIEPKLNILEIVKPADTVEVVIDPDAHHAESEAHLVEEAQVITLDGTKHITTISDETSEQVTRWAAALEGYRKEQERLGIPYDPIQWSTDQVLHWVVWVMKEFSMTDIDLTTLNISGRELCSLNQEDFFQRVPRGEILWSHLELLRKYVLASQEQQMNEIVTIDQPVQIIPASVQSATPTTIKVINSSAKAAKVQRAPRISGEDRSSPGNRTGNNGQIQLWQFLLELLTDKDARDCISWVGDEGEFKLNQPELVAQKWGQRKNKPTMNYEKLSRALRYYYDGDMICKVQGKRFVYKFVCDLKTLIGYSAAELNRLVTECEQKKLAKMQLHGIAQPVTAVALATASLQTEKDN
Method in brief: as §1

ERG = target: T3, ERG (Homo sapiens, UniProt P11308 1-479)
T3 sequence: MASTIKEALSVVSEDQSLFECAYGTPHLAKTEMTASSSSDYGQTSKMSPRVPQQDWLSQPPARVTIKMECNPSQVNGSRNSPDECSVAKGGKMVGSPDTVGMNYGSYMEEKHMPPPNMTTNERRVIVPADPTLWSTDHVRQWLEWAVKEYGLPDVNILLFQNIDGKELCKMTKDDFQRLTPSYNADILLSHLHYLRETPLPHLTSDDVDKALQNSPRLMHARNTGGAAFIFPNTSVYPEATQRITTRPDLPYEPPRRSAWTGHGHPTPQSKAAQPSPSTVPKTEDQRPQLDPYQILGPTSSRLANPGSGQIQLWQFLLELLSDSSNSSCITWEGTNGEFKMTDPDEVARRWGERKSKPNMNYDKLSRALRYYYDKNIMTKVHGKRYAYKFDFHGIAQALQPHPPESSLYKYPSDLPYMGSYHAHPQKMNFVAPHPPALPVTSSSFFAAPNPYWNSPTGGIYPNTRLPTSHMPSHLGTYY
Method in brief: as §1

ELF1 = ELF1 (Homo sapiens, UniProt P32519 1-619)
ELF1, sequence (P32519 whole entry): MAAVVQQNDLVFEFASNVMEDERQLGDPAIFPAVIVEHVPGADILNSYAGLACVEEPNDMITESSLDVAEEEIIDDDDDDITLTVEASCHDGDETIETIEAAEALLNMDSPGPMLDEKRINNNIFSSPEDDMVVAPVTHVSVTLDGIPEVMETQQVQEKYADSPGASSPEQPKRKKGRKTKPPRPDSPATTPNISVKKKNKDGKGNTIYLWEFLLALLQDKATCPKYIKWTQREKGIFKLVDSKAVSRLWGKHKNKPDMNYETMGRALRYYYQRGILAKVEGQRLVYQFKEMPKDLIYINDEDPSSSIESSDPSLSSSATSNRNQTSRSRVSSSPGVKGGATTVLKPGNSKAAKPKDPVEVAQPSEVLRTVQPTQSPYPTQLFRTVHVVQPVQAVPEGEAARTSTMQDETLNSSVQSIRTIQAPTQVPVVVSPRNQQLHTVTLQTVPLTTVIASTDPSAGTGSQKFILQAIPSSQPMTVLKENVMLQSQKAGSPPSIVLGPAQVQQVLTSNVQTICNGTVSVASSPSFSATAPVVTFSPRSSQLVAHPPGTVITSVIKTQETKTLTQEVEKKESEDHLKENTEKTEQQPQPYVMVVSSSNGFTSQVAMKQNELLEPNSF
Method in brief: as §1

EHF = target: T4, EHF (Homo sapiens, UniProt Q9NZC4 1-300)
T4 sequence: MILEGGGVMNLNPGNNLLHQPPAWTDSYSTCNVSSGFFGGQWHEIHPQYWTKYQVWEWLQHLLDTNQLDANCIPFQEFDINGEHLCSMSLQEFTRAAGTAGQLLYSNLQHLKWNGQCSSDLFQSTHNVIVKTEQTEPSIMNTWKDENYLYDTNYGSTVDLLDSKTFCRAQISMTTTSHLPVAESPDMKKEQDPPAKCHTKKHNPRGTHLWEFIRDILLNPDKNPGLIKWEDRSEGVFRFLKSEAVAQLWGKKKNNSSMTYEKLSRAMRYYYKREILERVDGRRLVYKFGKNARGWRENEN
Method in brief: as §1

SPI1 = SPI1 (Homo sapiens, UniProt P17947 1-270)
Method in brief: as §1

SPIB = SPIB (Homo sapiens, UniProt Q01892 1-262)
SPIB, sequence (Q01892 whole entry): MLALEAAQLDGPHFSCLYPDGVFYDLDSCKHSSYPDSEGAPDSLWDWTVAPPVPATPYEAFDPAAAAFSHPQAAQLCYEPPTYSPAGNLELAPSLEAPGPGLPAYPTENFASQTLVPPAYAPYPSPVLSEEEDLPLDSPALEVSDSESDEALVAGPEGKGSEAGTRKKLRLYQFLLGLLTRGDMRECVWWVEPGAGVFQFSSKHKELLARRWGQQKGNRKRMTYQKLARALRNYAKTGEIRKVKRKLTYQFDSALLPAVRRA
Method in brief: as §1

FEV = target: T5, FEV (Homo sapiens, UniProt Q99581 1-238)
T5 sequence: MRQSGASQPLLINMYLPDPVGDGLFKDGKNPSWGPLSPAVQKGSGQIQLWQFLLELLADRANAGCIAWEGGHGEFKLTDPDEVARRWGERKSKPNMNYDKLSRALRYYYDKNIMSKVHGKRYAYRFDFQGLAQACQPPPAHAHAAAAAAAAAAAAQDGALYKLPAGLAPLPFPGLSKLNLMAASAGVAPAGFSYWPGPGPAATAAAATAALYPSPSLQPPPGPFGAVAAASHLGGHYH
Method in brief: as §1

ETV5 = ETV5 (Homo sapiens, UniProt P41161 1-510)
ETV5, sequence (P41161 whole entry): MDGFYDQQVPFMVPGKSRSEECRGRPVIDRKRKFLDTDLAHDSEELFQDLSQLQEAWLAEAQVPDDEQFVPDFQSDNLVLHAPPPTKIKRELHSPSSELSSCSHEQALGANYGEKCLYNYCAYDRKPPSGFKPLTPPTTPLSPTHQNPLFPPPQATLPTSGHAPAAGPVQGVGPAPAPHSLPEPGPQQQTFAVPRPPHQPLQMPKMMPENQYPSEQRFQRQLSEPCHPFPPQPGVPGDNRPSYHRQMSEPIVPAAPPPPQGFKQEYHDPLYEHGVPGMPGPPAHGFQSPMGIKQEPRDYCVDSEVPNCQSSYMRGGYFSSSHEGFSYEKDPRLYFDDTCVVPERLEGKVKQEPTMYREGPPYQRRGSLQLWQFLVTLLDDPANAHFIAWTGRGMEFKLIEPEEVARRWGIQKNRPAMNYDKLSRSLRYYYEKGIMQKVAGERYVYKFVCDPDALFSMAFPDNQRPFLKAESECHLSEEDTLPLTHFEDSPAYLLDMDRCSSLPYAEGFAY
Method in brief: as §1

ELF4 = ELF4 (Homo sapiens, UniProt Q99607 1-663)
ELF4, sequence (Q99607 whole entry): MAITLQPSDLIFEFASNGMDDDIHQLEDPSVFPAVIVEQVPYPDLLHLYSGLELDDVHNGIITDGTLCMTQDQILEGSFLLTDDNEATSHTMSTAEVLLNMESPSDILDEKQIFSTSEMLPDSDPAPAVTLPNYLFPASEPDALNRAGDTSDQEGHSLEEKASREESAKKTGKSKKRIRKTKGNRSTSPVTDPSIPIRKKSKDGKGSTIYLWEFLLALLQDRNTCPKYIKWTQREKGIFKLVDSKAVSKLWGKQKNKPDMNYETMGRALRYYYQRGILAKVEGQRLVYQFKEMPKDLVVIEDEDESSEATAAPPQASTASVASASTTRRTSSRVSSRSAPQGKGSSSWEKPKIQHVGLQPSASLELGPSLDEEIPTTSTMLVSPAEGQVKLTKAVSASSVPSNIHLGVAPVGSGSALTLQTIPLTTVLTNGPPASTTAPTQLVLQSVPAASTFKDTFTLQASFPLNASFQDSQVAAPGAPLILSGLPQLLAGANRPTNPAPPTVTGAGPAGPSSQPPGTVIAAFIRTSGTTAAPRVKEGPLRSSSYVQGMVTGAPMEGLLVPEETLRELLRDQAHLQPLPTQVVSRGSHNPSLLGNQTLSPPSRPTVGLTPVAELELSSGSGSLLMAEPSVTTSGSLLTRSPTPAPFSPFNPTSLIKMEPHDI
Method in brief: as §1

ELK4 = target: T6, ELK4 (Homo sapiens, UniProt P28324-2 1-405)
T6 sequence: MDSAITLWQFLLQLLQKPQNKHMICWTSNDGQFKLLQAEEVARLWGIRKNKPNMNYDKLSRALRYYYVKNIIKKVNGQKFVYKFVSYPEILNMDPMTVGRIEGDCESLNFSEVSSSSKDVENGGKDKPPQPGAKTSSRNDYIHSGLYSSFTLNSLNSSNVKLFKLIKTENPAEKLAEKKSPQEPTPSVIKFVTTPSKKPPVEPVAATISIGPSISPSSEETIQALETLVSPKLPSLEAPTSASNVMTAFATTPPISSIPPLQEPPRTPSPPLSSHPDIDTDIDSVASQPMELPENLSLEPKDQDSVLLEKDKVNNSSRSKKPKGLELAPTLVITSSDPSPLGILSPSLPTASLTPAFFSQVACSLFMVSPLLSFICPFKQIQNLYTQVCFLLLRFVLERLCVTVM
Method in brief: as §1

ELF3 = target: T7, ELF3 (Homo sapiens, UniProt P78545 1-371)
T7 sequence: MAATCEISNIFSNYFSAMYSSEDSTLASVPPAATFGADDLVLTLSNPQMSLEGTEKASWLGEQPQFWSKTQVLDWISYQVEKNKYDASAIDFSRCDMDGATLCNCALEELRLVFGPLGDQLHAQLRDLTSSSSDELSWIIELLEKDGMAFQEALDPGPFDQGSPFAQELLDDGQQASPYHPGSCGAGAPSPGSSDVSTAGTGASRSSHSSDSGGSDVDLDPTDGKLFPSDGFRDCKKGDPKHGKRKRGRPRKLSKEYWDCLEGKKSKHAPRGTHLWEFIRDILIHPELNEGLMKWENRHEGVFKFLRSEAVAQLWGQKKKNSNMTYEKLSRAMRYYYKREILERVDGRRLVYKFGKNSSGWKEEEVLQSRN
Method in brief: as §1

ETV1 = ETV1 (Homo sapiens, UniProt P50549 1-477)
ETV1, sequence (P50549 whole entry): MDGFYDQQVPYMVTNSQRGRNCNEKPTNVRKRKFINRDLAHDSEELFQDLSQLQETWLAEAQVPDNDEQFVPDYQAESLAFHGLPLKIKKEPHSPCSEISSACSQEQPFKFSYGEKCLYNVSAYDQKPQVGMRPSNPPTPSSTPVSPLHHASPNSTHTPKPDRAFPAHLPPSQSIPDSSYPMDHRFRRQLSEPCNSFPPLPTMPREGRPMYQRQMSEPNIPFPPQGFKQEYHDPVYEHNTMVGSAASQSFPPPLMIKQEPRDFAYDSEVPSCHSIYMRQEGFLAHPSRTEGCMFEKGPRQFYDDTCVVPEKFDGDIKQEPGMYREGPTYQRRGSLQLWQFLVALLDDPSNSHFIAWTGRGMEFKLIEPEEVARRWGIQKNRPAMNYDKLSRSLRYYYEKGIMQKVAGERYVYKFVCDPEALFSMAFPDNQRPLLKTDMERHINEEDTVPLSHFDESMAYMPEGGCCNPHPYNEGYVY
Method in brief: as §1

ETV3L = target: T8, ETV3L (Homo sapiens, UniProt Q6ZN32 1-361)
T8 sequence: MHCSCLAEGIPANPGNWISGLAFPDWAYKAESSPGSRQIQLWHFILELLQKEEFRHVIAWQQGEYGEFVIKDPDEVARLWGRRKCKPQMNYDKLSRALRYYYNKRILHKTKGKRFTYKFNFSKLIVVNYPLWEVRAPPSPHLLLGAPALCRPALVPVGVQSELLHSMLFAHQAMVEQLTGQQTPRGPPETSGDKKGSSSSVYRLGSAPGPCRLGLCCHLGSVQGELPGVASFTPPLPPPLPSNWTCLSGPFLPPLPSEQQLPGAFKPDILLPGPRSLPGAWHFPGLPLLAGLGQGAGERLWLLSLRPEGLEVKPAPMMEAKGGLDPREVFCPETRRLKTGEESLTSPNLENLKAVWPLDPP
Method in brief: as §1

ETS2 = target: T9, ETS2 (Homo sapiens, UniProt P15036 1-469)
T9 sequence: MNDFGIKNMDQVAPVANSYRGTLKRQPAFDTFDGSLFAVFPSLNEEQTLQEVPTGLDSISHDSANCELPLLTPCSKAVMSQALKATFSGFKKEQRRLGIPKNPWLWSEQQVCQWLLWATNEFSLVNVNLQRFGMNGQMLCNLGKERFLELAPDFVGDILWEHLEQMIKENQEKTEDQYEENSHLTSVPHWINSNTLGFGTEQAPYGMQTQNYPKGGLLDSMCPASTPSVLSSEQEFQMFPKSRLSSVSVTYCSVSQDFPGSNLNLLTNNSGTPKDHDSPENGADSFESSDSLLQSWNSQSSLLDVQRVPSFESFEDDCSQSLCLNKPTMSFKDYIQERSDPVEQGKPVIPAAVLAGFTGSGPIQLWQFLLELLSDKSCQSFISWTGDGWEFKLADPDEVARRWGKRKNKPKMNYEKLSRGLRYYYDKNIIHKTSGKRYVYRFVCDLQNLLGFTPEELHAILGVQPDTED
Method in brief: as §1

SPDEF = target: T10, SPDEF (Homo sapiens, UniProt O95238 1-335)
T10 sequence: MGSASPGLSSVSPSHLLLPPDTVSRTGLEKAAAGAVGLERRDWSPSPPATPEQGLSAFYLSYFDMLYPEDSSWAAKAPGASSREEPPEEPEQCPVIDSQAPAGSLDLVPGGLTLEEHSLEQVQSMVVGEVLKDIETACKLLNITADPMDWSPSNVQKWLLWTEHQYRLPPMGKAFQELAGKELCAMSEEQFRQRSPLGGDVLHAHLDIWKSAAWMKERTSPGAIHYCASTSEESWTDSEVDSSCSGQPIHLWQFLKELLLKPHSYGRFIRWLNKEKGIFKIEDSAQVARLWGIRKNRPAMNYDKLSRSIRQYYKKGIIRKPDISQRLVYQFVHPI
Method in brief: as §1

ETV7 = target: T11, ETV7 (Homo sapiens, UniProt Q9Y603 1-341)
T11 sequence: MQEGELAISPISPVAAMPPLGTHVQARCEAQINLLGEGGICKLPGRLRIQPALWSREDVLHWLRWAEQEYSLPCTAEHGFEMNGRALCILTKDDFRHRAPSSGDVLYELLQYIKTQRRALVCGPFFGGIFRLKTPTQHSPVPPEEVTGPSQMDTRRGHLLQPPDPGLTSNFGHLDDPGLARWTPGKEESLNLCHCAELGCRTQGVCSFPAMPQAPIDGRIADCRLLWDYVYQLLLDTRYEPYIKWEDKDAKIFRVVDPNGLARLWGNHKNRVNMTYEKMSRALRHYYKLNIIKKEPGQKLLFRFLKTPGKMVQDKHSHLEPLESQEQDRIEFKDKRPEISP
Method in brief: as §1

ETV6 = ETV6 (Homo sapiens, UniProt P41212 1-452)
ETV6, sequence (P41212 whole entry): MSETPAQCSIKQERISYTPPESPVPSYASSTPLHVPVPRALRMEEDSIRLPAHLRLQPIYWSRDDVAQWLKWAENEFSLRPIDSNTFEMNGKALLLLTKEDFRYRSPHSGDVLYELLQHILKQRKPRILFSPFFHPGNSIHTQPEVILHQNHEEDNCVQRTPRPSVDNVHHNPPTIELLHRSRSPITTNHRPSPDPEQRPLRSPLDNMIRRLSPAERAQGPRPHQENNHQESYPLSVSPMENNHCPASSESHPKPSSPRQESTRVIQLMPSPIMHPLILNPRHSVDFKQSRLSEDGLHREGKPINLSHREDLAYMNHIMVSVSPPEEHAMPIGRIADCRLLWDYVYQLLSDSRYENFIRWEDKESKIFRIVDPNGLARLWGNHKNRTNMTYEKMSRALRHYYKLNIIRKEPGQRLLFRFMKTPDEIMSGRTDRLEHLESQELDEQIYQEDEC
Method in brief: as §1

GCAGCT
binding signal (ELK1): 1.04 fold enrichment (6-mer frequency, TF over GST control)
binding signal (GABPA): 1.07 fold enrichment (6-mer frequency, TF over GST control)
binding signal (ERG): 1.02 fold enrichment (6-mer frequency, TF over GST control)
binding signal (ELF1): 1.06 fold enrichment (6-mer frequency, TF over GST control)
binding signal (EHF): 1.03 fold enrichment (6-mer frequency, TF over GST control)
binding signal (SPI1): 1 fold enrichment (6-mer frequency, TF over GST control)
binding signal (SPIB): 1.01 fold enrichment (6-mer frequency, TF over GST control)
binding signal (FEV): 1.09 fold enrichment (6-mer frequency, TF over GST control)
binding signal (ETV5): 1.08 fold enrichment (6-mer frequency, TF over GST control)
binding signal (ELF4): 1.06 fold enrichment (6-mer frequency, TF over GST control)
binding signal (ELK4): 1.08 fold enrichment (6-mer frequency, TF over GST control)
binding signal (ELF3): 1.07 fold enrichment (6-mer frequency, TF over GST control)
binding signal (ETV1): 1.13 fold enrichment (6-mer frequency, TF over GST control)
binding signal (ETV3L): 1.08 fold enrichment (6-mer frequency, TF over GST control)
binding signal (ETS2): 1.08 fold enrichment (6-mer frequency, TF over GST control)
binding signal (SPDEF): 1.06 fold enrichment (6-mer frequency, TF over GST control)
binding signal (ETV7): 1.11 fold enrichment (6-mer frequency, TF over GST control)
binding signal (ETV6): 1.06 fold enrichment (6-mer frequency, TF over GST control)
